Assay results published in PubChem BioAssay (Tox21).
Records with an inconclusive call do not appear. Activity calls are given as the source filed them. Unless noted, calls follow the shape of the full dose curve.

Columns and labels:
[1] = Nuclear factor erythroid 2-related factor 2/antioxidant responsive element (Nrf2/ARE) small molecule agonists: qHTS cell viability counter screen in human keratinocytes (AID 1919968; active = well fitted curve in the direction sought with a large enough effect in the repeat runs; an effect the other way counts as inactive or inconclusive; also: nearly all actives have a fitted effect of over 55% in size; also: potency is read from the fitted curve at half-maximal effect)
Summary of the method: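 In human HaCaT keratinocytes stably expressing an ARE-driven luciferase, compound exposure lasted 23 h at 37 C under 5% CO2. Viable cells are quantified with a protease-based fluorogenic reagent (CellTiter-Fluor) read 1 h after addition.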

[2] = Nuclear factor erythroid 2-related factor 2/antioxidant responsive element (Nrf2/ARE) small molecule agonists: luciferase reporter gene qHTS assay in human keratinocytes (AID 1919969); also: nearly all actives have a fitted effect of over 35% in size; also: potency is read from the fitted curve at half-maximal effect
[3] = target: Gonadotropin-releasing hormone receptor (Homo sapiens) (UniProt P30968); assay: Human gonadotropin-releasing hormone receptor (GnRHR) small molecule agonists, calcium flux assay in GnRHR-HEK293 cells (AID 1920063); also: nearly all actives have a fitted effect of over 35% in size
Summary of the method: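 Intracellular calcium rise is the read-out: engineered human GnRHR HEK293 cells, dye-loaded, are exposed to DMSO-dissolved compounds and fluorescence at Ex/Em 480/540 is tracked for 3 min.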

[4] = target: KiSS-1 receptor (Homo sapiens) (UniProt Q969F8); assay: Human kisspeptin (KISS1R) small molecule agonists, calcium flux assay in KISS1R-HEK293 cells (AID 1920064; active = well fitted curve in the direction sought with a large enough effect in the repeat runs; an effect the other way counts as inactive or inconclusive)
Summary of the method: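 Concentration-response testing used 15 concentrations in triplicate on human KISS1R-expressing HEK293 cells. Calcium-dependent fluorescence (Ex/Em 480/540) was followed kinetically for 3 min after compound transfer.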

[5] = G protein-coupled receptor (GPCR) small molecule agonists, calcium flux assay: HEK293 wild type cell line counter screen (AID 1920065)
Summary of the method: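 Fluorescence intensity signals activation. After overnight (18 h) culture and a 1 h calcium dye load at 37 C, compounds are added by pin tool and the plate read at 480/540 nm for 3 min in 1 s steps.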

[6] = p53 small molecule agonists, cell-based qHTS assay with human liver microsomes (AID 1963577);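 also: p53 response element beta-lactamase reporter cells with liver microsomes plus NADPH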
Summary of the method: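 Reporter activation was measured by LiveBLAzer fluorescence intensity in p53RE-bla cells, which had been exposed to compounds for 16 h at 37 C alongside 0.5 mg/mL human liver microsomes and 0.5 mg/mL NADPH (final concentrations).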

[7] = p53 small molecule agonists, cell-based qHTS assay with rat liver microsomes (AID 1963578)
Summary of the method: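 Compound in DMSO added to p53RE-bla cells 5 h post-plating; rat microsomes/NADPH 0.5 mg/mL final; 16 h, 37 C; LiveBLAzer 2 h RT.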

[8] = p53 small molecule agonists, cell-based qHTS assay with human liver microsomes: qHTS cell viability counter screen (AID 1963579); also: nearly all actives have a fitted effect of over 45% in size
Summary of the method: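 HLM-supplemented (0.5 mg/mL final) and NADPH-supplemented (0.5 mg/mL final) p53RE-bla cultures, 4,000 cells per well, were dosed with compounds in DMSO for 16 h at 37 C; luminescent ATP detection (CellTiter-Glo, 30 min, room temperature) quantified surviving cells.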

[9] = p53 small molecule agonists, cell-based qHTS assay: qHTS cell viability counter screen (AID 1963581); also: nearly all actives have a fitted effect of over 45% in size
Summary of the method: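 Luminescence from CellTiter-Glo, reflecting ATP content, serves as the cytotoxicity measure; it is taken after the 2 h reporter substrate step in HCT-116 p53RE-bla cells dosed for 16 h at 37 C.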

[10] = p53 small molecule agonists, cell-based qHTS assay (AID 1963582; active = well fitted activation curve with a large enough effect in the signal ratio in the repeat runs, not every such curve was filed as active; the % refers to the signal ratio; also: potency is read from the fitted curve at half-maximal effect)
Summary of the method: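 After plating, p53RE-bla cells sat 5 h in the incubator; compounds or DMSO vehicle were pinned in; a 16 h incubation at 37 C followed; FRET substrate was added and, 2 h later at RT, fluorescence was measured.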

[11] = cAMP Responsive Elements (CRE) small molecule agonists, cell-based qHTS assay (AID 1963590)
Summary of the method: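 Compound exposure lasted 3 h at 37 C/5% CO2 in CRE-bla HEK 293T cells grown in assay medium with 10% dialyzed FBS and 25 mM HEPES. Reporter signal came from LiveBLAzer B/G FRET substrate, 2 h, room temperature.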

[12] = cAMP Responsive Elements (CRE) small molecule antagonists, cell-based qHTS assay (AID 1963591; active = well fitted inhibition curve with a large enough effect in the signal ratio in the repeat runs, not every such curve was filed as active; the % refers to the signal ratio)
Summary of the method: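 Stimulation used NKH477 at a final 0.25 uM for 3 h in compound-treated CRE-bla HEK293T cells, seeded 18 h beforehand. Reporter activity was measured with LiveBLAzer B/G FRET substrate after 2 h at room temperature.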

[13] = target: Beta-2 adrenergic receptor (Homo sapiens) (UniProt P07550); assay: Adrenergic beta2 receptor (ADRB2) small molecule antagonists, cell-based qHTS assay (AID 1963592); also: series mostly up to about 92 µM; nearly all actives have a fitted effect of over 50% in size
Summary of the method: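 Assay format: CHO-ADRB2 cells, 18-20hr seeding at 37C/5% CO2, then compound plus 1nM isoproterenol agonist mix for 0.5hr RT. Homogeneous time-resolved fluorescence cAMP detection after 1hr, expressed as 665/615 nm ratio.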

[14] = target: D(2) dopamine receptor (Homo sapiens) (UniProt P14416); assay: Dopamine D2 receptor (DRD2) small molecule agonists, cell-based qHTS assay (AID 1963594); also: nearly all actives have a fitted effect of over 35% in size
Summary of the method: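 cAMP accumulation in DRD2-HEK293 cells measured by HTRF after 1 h detection; compounds added 10 min before NKH477 (200nM […]) forskolin-analogue stimulation, 30 min at room temperature, with Ro20-1724 present at 0.1 mM final.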

[15] = target: D(2) dopamine receptor (Homo sapiens) (UniProt P14416); assay: Dopamine D2 receptor (DRD2) small molecule antagonists, cell-based qHTS assay (AID 1963595; active = well fitted inhibition curve with a large enough effect in the signal ratio in the repeat runs, with a control signal flat; the % refers to the signal ratio)
Summary of the method: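 HTRF cAMP read-out at 665 and 620 nm emission (340 nm excitation). Antagonist mode: compounds were tested against 12 nM quinpirole in DRD2-HEK293 cells, with 200 nM NKH477 raising cAMP and 0.1 mM Ro20-1724 blocking its breakdown.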

[16] = target: Muscarinic acetylcholine receptor M1 (Homo sapiens) (UniProt P11229); assay: Cholinergic receptor muscarinic 1 (CHRM1) small molecule antagonists, cell-based qHTS assay (AID 1963588); also: nearly all actives have a fitted effect of over 40% in size; also: potency is read from the fitted curve at half-maximal effect
Summary of the method: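 Compounds were tested at 15 concentrations in three independent runs. Dye-loaded CHRM1-CHO cells were exposed 5 min at room temperature before stimulation by acetylcholine added at 50nM. Intracellular calcium was read kinetically on FDSS for 3 min.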

[17] = target: 5-hydroxytryptamine receptor 2A (Homo sapiens) (UniProt P28223); assay: 5-hydroxytryptamine receptor 2A (HTR2A) small molecule agonists, cell-based qHTS assay (AID 1963587); also: nearly all actives have a fitted effect of over 30% in size
Summary of the method: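 Kinetic calcium-flux fluorescence (2 min, 1 sec intervals) after compound addition in agonist mode. HTR2A-CHO cells were cultured 18 h, then dye-loaded 1 h at 37 C.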

[18] = target: Muscarinic acetylcholine receptor M1 (Homo sapiens) (UniProt P11229); assay: Cholinergic receptor muscarinic 1 (CHRM1) small molecule agonists, cell-based qHTS assay (AID 1963589); also: nearly all actives have a fitted effect of over 35% in size
Summary of the method: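 Fluorescent calcium dye reports M1 activation in stably transfected CHO cells. Compounds, 15 concentrations, added after 1 h dye loading at 37 C; kinetic reading at 1 sec intervals.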

[19] = target: 5-hydroxytryptamine receptor 2A (Homo sapiens) (UniProt P28223); assay: 5-hydroxytryptamine receptor 2A (HTR2A) small molecule antagonists, cell-based qHTS assay (AID 1963586); also: nearly all actives have a fitted effect of over 45% in size
Summary of the method: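 CHO cells stably expressing human HTR2A were plated for 18 h at 37 C, then loaded with calcium dye for 1 h. Compounds were preincubated 5 min at room temperature before DOI (4 nM solution) was added. Kinetic fluorescence was read for 3 min.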
% is scaled to controls: 0 for no effect and ±100 for the full control effect.

Sequence of Beta-2 adrenergic receptor (Homo sapiens) (P07550 whole entry, looked up): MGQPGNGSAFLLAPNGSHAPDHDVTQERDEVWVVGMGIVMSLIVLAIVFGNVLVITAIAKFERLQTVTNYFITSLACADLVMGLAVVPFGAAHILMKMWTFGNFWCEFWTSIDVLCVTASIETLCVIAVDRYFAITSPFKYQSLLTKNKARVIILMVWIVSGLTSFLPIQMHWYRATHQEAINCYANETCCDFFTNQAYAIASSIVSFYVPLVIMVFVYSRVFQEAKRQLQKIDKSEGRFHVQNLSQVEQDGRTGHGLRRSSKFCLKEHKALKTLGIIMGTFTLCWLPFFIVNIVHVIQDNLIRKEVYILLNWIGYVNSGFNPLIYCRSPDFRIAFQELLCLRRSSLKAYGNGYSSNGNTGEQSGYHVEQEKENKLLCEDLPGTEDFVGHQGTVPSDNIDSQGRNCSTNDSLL
Sequence of Gonadotropin-releasing hormone receptor (Homo sapiens) (P30968 whole entry, looked up): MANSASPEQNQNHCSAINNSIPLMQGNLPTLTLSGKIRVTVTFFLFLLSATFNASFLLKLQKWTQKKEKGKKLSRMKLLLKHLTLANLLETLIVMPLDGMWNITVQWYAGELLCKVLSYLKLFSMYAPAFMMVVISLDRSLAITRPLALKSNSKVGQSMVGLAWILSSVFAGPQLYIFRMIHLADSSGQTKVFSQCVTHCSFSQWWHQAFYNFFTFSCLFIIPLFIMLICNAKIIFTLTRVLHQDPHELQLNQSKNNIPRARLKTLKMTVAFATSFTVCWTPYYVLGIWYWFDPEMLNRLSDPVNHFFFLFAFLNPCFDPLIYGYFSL
Sequence of 5-hydroxytryptamine receptor 2A (Homo sapiens) (P28223 whole entry, looked up): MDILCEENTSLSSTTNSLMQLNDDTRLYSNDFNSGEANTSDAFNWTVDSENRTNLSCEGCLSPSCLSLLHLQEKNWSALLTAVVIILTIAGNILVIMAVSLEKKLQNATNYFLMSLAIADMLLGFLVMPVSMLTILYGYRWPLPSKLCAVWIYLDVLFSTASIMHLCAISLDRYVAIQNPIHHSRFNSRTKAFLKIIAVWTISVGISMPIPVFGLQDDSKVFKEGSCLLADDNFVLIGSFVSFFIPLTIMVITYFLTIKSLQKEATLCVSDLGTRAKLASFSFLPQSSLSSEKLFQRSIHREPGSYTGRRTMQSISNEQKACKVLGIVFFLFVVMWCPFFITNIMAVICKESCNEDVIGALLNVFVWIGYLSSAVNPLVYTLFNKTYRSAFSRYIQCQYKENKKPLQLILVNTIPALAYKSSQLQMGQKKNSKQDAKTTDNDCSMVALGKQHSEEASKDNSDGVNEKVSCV
Sequence of Muscarinic acetylcholine receptor M1 (Homo sapiens) (P11229 whole entry, looked up): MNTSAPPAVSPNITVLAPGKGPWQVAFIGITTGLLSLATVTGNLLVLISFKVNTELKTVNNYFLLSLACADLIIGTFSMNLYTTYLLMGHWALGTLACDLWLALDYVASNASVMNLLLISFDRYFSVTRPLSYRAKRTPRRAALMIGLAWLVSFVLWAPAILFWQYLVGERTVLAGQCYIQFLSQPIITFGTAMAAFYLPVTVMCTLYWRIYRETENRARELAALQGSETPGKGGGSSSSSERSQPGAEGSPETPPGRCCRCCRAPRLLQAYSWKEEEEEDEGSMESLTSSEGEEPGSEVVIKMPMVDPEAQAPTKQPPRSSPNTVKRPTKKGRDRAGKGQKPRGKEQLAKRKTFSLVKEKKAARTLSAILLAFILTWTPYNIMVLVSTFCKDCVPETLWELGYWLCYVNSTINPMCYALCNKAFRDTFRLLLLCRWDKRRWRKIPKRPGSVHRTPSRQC
Sequence of KiSS-1 receptor (Homo sapiens) (Q969F8 whole entry, looked up): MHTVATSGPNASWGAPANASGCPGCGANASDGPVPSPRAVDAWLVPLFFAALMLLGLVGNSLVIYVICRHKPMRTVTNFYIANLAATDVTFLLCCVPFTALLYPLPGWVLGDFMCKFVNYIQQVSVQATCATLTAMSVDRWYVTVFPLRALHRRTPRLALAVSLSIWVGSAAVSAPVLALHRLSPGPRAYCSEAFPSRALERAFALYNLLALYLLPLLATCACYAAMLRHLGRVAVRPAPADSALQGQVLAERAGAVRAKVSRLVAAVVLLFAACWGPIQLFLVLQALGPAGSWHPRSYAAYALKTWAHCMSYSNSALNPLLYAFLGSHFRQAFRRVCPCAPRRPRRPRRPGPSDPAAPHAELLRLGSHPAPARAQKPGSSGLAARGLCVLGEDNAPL
Sequence of D(2) dopamine receptor (Homo sapiens) (P14416 whole entry, looked up): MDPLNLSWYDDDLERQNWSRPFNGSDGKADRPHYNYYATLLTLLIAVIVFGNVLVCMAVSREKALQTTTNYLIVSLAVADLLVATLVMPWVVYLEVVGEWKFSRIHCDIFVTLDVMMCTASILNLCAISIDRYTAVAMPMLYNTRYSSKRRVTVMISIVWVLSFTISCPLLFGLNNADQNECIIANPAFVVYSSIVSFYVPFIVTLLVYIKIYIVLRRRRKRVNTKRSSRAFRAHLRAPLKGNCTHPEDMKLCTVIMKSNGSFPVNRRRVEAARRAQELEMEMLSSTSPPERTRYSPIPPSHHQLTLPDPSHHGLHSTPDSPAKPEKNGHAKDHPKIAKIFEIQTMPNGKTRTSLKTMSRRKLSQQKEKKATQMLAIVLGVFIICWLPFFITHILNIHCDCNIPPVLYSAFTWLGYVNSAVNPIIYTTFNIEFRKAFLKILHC

C[C@H](CCC(=O)O)[C@H]1CC[C@H]2[C@@H]3[C@H](O)C[C@@H]4C[C@H](O)CC[C@]4(C)[C@H]3C[C@H](O)[C@]12C
inactive: Potency [1] | Potency [2] | Potency [3] | outcome [4] | outcome [5] | Potency [6] | Potency [7] | Potency [8] | Potency [9] | Potency [10] | Potency [11] | Potency [12] | Potency [13] | Potency [14] | Potency [15]

CC(C)(C)C(=O)Oc1ccc(S(=O)(=O)Nc2ccccc2C(=O)NCC(=O)O)cc1
inactive: Potency [1] | Potency [2] | Potency [3] | outcome [4] | outcome [5] | Potency [6] | Potency [7] | Potency [8] | Potency [9] | Potency [10] | Potency [16] | Potency [11] | Potency [12] | Potency [13] | Potency [14] | Potency [15]

COc1ccc(OC)c(NC(=O)CC(C)=O)c1
inactive: Potency [1] | Potency [2] | Potency [3] | outcome [4] | outcome [5] | Potency [6] | Potency [7] | Potency [8] | Potency [9] | Potency [10] | Potency [17] | Potency [16] | Potency [18] | Potency [11] | Potency [13] | Potency [14] | Potency [15]

CC(C)=NNC(N)=S
active: Potency [1] 30.6 µM | Potency [2] 15.4 µM
inactive: Potency [3] | outcome [4] | outcome [5] | Potency [6] | Potency [7] | Potency [8] | Potency [9] | Potency [10] | Potency [19] | Potency [17] | Potency [16] | Potency [18] | Potency [12] | Potency [14]

N=c1ccn2c(n1)O[C@H]1[C@H](O)[C@@H](CO)O[C@H]12
inactive: Potency [1] | Potency [2] | Potency [3] | outcome [4] | outcome [5] | Potency [6] | Potency [7] | Potency [8] | Potency [9] | Potency [19] | Potency [17] | Potency [16] | Potency [18] | Potency [11] | Potency [12] | Potency [13] | Potency [14] | Potency [15]

C/C(=C(\CCOP(=O)(O)O)SC(=O)c1ccccc1)N(C=O)Cc1cnc(C)nc1N
inactive: activity change, negative = cytotoxicity [1] -6.37% [at 8.39 µM] | activity, positive = activation [2] -0.129% [at 8.39 µM] | activity change [3] -0.163% [at 5.22 µM, stronger effect = higher value] | activation [4] -0.956% [at 6.97 µM] | activation [5] -0.0907% [at 5.23 µM] | activation [6] -1.03% [at 5.99 µM] | activation [7] -4.95% [at 5.99 µM] | activity change, negative = cytotoxicity [8] 1.21% [at 5.99 µM] | activity change, negative = cytotoxicity [9] 10.8% [at 5.99 µM] | activation [10] 1.46% [at 5.99 µM] | activation [17] -0.64% [at 7.02 µM] | activity, negative = inhibition [16] 1.74% [at 5.58 µM] | activation [18] -0.572% [at 6.97 µM] | activity change, negative = inhibition [12] 1.78% [at 8.39 µM] | activity change, negative = inhibition [13] 2.25% [at 8.39 µM] | activity change, negative = inhibition [15] 2.34% [at 8.38 µM]

CCOc1cc(OCC)c(C(=O)CCC(=O)O)cc1OCC
inactive: Potency [1] | Potency [2] | Potency [3] | outcome [4] | outcome [5] | Potency [6] | Potency [7] | Potency [8] | Potency [9] | Potency [10] | Potency [19] | Potency [17] | Potency [16] | Potency [18] | Potency [13] | Potency [14] | Potency [15]

COc1cccc(-c2ccc(/C=C\CN3CCCCCC3)cc2Cl)c1
active: Potency [1] 38.4 µM | Potency [16] 0.836 µM
inactive: Potency [2] | Potency [3] | outcome [4] | outcome [5] | Potency [6] | Potency [7] | Potency [8] | Potency [9] | Potency [10] | Potency [18] | Potency [13]

CCCCCCCCCCOC(C)=O
inactive: Potency [1] | Potency [2] | Potency [3] | outcome [4] | outcome [5] | Potency [6] | Potency [7] | Potency [8] | Potency [9] | Potency [10] | Potency [17] | Potency [16] | Potency [18] | Potency [11] | Potency [12] | Potency [13] | Potency [14] | Potency [15]

Nc1ccc(C(=O)OCCCOC(=O)c2ccc(N)cc2)cc1
inactive: Potency [1] | Potency [2] | Potency [3] | outcome [4] | outcome [5] | Potency [6] | Potency [7] | Potency [8] | Potency [9] | Potency [10] | Potency [19] | Potency [17] | Potency [16] | Potency [18] | Potency [13] | Potency [14] | Potency [15]

CCCCCCCCCCCCCCCCCCOS(=O)(=O)O
inactive: Potency [2] | Potency [3] | outcome [4] | outcome [5] | Potency [6] | Potency [7] | Potency [8] | Potency [9] | Potency [10] | Potency [19] | Potency [16] | Potency [18] | Potency [11] | Potency [12] | Potency [13] | Potency [14] | Potency [15]
active: Potency [1] 68.6 µM

CC(CN1CC(=O)NC(=O)C1)N1CC(=O)NC(=O)C1 (stereo unspecified)
active: Potency [10] 19.9 µM
inactive: Potency [1] | Potency [2] | Potency [3] | outcome [4] | outcome [5] | Potency [6] | Potency [7] | Potency [8] | Potency [9] | Potency [17] | Potency [16] | Potency [18] | Potency [11] | Potency [12] | Potency [13] | Potency [14] | Potency [15]

O=S1OCCO1
inactive: Potency [1] | Potency [2] | Potency [3] | outcome [4] | outcome [5] | Potency [6] | Potency [7] | Potency [8] | Potency [9] | Potency [10] | Potency [19] | Potency [17] | Potency [18] | Potency [12] | Potency [13] | Potency [14] | Potency [15]
